Experimental data as given in PubChem BioAssay (EPA / NIEHS).
Values joined by “and” are separate entries in the source; they are usually repeats but may differ in a detail not shown here. Equal entries are not always repeated. Some structures have more than one record in an assay (separate samples or runs), and their calls can disagree. Active and inactive are the calls of the source. How the source made its calls: active means hit-call score of the fitted dose curve at least 0.9, where 1 is the maximum; inactive means score below 0.9.

Each molecule was assayed on CD40, CD40 (gene 958) (assay: BSK_SAg_CD40: BioMAP Diversity Plus: SAg Assay for CD40 Biomarker Activity (AID 2283088)). Details: primary human HUVEC with PBMC; actives raise or lower the signal.
Experimental: BSK_SAg is a cell-based, multiplexed-readout assay that uses umbilical vein endothelium and peripheral blood mononuclear cells, a human vascular primary cell co-culture, with measurements taken at 24 hours after chemical dosing in a 96-well plate.BSK_SAg_CD40 is one of 10 assay component(s) measured or calculated from the BSK_SAg assay. It is designed to make measurements of enzyme-linked immunosorbent assay, a form of binding reporter, as detected with fluorescence intensity signals by Enzyme-linked immunosorbent assay technology.Data from the assay component BSK_SAg_CD40 was analyzed into 1 assay endpoint. This assay endpoint, BSK_SAg_CD40, was analyzed with bidirectional fitting relative to DMSO as the negative control and baseline of activity. Using a type of binding reporter, gain or loss-of-signal activity can be used to understand changes in the signaling as they relate to the gene CD40. Furthermore, this assay endpoint can be referred to as a primary readout, because this assay has produced multiple assay endpoints where this one serves a signaling function. To generalize the intended target to other relatable targets, this assay endpoint is annotated to the cytokine intended target family, where the subfamily is inflammatory factor.
The levels of cell surface (or secreted, indicated by the prefix "s") biomarker endpoints were measured by ELISA. Overt cytotoxicity to cells in confluent adherent cultures (all systems other than the BT system) was assessed by measuring total protein levels using sulforhodamine B (SRB) staining in parallel cultures at the time of biomarker measurements, indicated as SRB endpoints. For proliferation assays for adherent cell types, individual cell types are cultured at sub-confluence and relative cell numbers quantified by SRB staining at time points optimized for each system (48 h: 3C and CASM3C systems; 72 h: BT and HDF3CGF systems; 96 h: SAg system). SRB was performed by staining cells with 0.1% SRB after fixation with 10% TCA and reading wells at 560 nm.Viability and proliferation of PBMC (T cells) was quantified by Alamar Blue reduction for the SAg and BT systems. For PBMC viability (referred to as PBMC Cytotoxicity within the assay endpoint names), cells were plated (75,000/well in a 96-well plate) and then chemical samples added for 1 h before addition of activators, SEB and TSST-1 (20 ng/mL final concentration each). Cells were incubated for 90 h. Then, Alamar Blue (20 uL/well) (Invitrogen, Cat DAL1100) was added for 6 h, and the plates were read with a fluorescence microplate reader at 546/580 nm (excitation/emission). For PBMC proliferation, cells were plated and activated as above but incubated for only 16 h prior to addition of Alamar Blue. Plates were read after 6 h.

How did the AC50 turn out when `CCCN(CCC)c1c([N+](=O)[O-])cc(S(N)(=O)=O)cc1[N+](=O)[O-]` was run?
Its AC50 is 35.8 µM (active) [middle of 4 runs].

`CCOP(=S)(OCC)SCn1c(=O)oc2cc(Cl)ccc21` was tested. Which outcome did it give?
Its outcome is “inactive”.

Which outcome does the source give for `CCOC(=O)C(Cl)Cc1cc(-n2nc(C)n(C(F)F)c2=O)c(F)cc1Cl` (stereo not given) here?
The outcome was “inactive”.

`CCCCC(CC)COC(=O)c1ccccc1C(=O)OCC(CC)CCCC` (stereo not given) was tested. Which outcome did it give?
The outcome was “inactive”.

With `CCON=C(CC)C1=C(O)CC(c2c(C)cc(C)cc2C)CC1=O` (stereo not given) as the molecule, how does the outcome read?
The outcome was “inactive”.

With `N#CC(CCc1ccc(Cl)cc1)(Cn1cncn1)c1ccccc1` (stereo not given) as the molecule, how does the outcome read?
The outcome was “inactive”.

Which outcome does the source give for `CCNc1nc(Cl)nc(NC(C)C)n1` here?
The outcome was “inactive”.

With `CCOc1cc(Oc2ccc(C(F)(F)F)cc2Cl)ccc1[N+](=O)[O-]` as the molecule, how does the outcome read?
Its outcome is “inactive”.

Which outcome does the source give for `Cc1cc(Cl)ccc1OCC(=O)O` here?
Its outcome is “inactive”.

How did the AC50 turn out when `CC(C)Oc1cc(-n2nc(C(C)(C)C)oc2=O)c(Cl)cc1Cl` was run?
Its AC50 is 29.3 µM (active).

Which AC50 does the source give for `C=CCC1=C(C)C(OC(=O)C2C(C=C(C)C)C2(C)C)CC1=O` (stereo not given) here?
Its AC50 is 31.7 µM (active) [middle of 4 runs].

`O=C(Nc1ccccc1)Nc1ccnc(Cl)c1` was tested. Which outcome did it give?
Its outcome is “inactive”.

How did the outcome turn out when `COc1cnc(OC)n2nc(NS(=O)(=O)c3c(OCC(F)F)cccc3C(F)(F)F)nc12` was run?
Its outcome is “inactive”.

How did the outcome turn out when `C=CC1(C)OC(=O)N(c2cc(Cl)cc(Cl)c2)C1=O` (stereo not given) was run?
Its outcome is “inactive”.

How did the outcome turn out when `COc1nc(C)nc(NC(=O)NS(=O)(=O)c2ccccc2CCC(F)(F)F)n1` was run?
Its outcome is “inactive”.

`COc1ccc(C(c2ccc(OC)cc2)C(Cl)(Cl)Cl)cc1` was tested. Which AC50 did it give?
Its AC50 is 15.3 µM (active).

With `CC(Oc1ccc(Cl)cc1Cl)C(=O)O` (stereo not given) as the molecule, how does the outcome read?
Its outcome is “inactive”.

Which AC50 does the source give for `C=CCC1=C(C)[C@@H](OC(=O)[C@@H]2[C@@H](C=C(C)C)C2(C)C)CC1=O` here?
The AC50 was 38.7 µM (active).

`CON(C)C(=O)Nc1ccc(Cl)c(Cl)c1` was tested. Which outcome did it give?
The outcome was “inactive”.

`N#Cc1nn(-c2c(Cl)cc(C(F)(F)F)cc2Cl)c(N)c1S(=O)C(F)(F)F` (stereo not given) was tested. Which AC50 did it give?
The AC50 was 28.1 µM (active).

For `CCCCOC(=O)c1ccccc1C(=O)OCCCC`, which outcome is on record?
The outcome was “inactive”.

And the AC50?
The AC50 was 15.4 µM (active).

With `C#CCOS(=O)OC1CCCCC1Oc1ccc(C(C)(C)C)cc1` (stereo not given) as the molecule, how does the AC50 read?
The AC50 was 7.36 µM (active).

For `CC(C)(C)c1ccc(CSc2cnn(C(C)(C)C)c(=O)c2Cl)cc1`, which AC50 is on record?
Its AC50 is 4.43 µM (active).

With `COc1nc(C)nc(NC(=O)NS(=O)(=O)c2ccccc2Cl)n1` as the molecule, how does the outcome read?
Its outcome is “inactive”.

For `COC(=O)N(OC)c1ccccc1COc1ccn(-c2ccc(Cl)cc2)n1`, which AC50 is on record?
Its AC50 is 15 µM (active).

With `COC(=O)c1ccccc1C(=O)OC` as the molecule, how does the outcome read?
The outcome was “inactive”.

`CS/C(C)=N/OC(=O)N(C)SN(C)C(=O)O/N=C(\C)SC` was tested. Which AC50 did it give?
Its AC50 is 28.3 µM (active).

`CCCC1COC(Cn2cncn2)(c2ccc(Cl)cc2Cl)O1` (stereo not given) was tested. Which outcome did it give?
Its outcome is “inactive”.

For `CCCCNC(=O)OCC#CI`, which AC50 is on record?
The AC50 was 18.7 µM (active) and 22.5 µM (active).

For `CC(C)C1(C)N=C(c2nc3ccccc3cc2C(=O)O)NC1=O` (stereo not given), which AC50 is on record?
Its AC50 is 1.33 µM (active).

With `Cc1c(F)c(F)c(COC(=O)C2C(/C=C(\Cl)C(F)(F)F)C2(C)C)c(F)c1F` (stereo not given) as the molecule, how does the AC50 read?
The AC50 was 32.5 µM (active).

Which AC50 does the source give for `N#Cc1cc(Br)c(O)c(Br)c1` here?
The AC50 was 20 µM (active).

With `CC1COC(Cn2cncn2)(c2ccc(Oc3ccc(Cl)cc3)cc2Cl)O1` (stereo not given) as the molecule, how does the AC50 read?
Its AC50 is 18.4 µM (active).

`COC(=O)C(C)Oc1ccc(Oc2ccc(Cl)cc2Cl)cc1` (stereo not given) was tested. Which outcome did it give?
Its outcome is “inactive”.

What about the AC50 of the same molecule?
The AC50 was 13.6 µM (active).

`CO/C=C(/C(=O)OC)c1ccccc1Oc1cc(Oc2ccccc2C#N)ncn1` was tested. Which AC50 did it give?
The AC50 was 20.6 µM (active) [middle of 4 runs].

For `COP(N)(=O)SC` (stereo not given), which outcome is on record?
The outcome was “inactive”.

`OC(c1ccc(Cl)cc1)(c1cncnc1)c1ccccc1Cl` (stereo not given) was tested. Which AC50 did it give?
The AC50 was 13.8 µM (active).

How did the outcome turn out when `CCCCNC(=O)n1c(NC(=O)OC)nc2ccccc21` was run?
Its outcome is “inactive”.
